# Tg IFNy HTS = inhibitors of Toxoplasma gondii growth with IFN-gamma; Toxoplasma gondii growth in IFN-gamma-treated host cells; active compounds read low; activity change, negative = inhibition, % (no concentration beside the values); 3.8% of 69,000 active; in the data active = activity change below about -70%, passing the limit was not always enough;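 also: host cells are HeLa cells infected with Toxoplasma gondii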
# Numbers without * were called inactive; i = inactive; ! = not active in a repeat. The entries come from a sample that favours hits as a whole.
SMILES,Tg IFNy HTS
C/C=C/c1ccc(C2[C@@H]3CN(C(=O)NC4CCCCC4)C[C@H]2N3)cc1 (some centres not stated),-22
COc1ccccc1C#Cc1ccc([C@@H]2[C@@H](CO)N(C(=O)C3CCC3)[C@H]2C#N)cc1,24
CCN1C(=O)N(Cc2cccc(OC)c2)C(=O)C12CCN(CC(c1ccccc1)c1ccccc1)CC2,9
Cc1ccc(NC(=O)N2CCC3(CC2)Nc2ccccc2-n2cccc23)cc1Cl,i
CCOc1ccccc1NC(=O)c1nc(Nc2ccc(Cl)cc2)c2ccccc2n1,-64
COc1cc2c(cc1OC)-c1nnc(C)n1C(C)(C)C2,2
CCC(=O)OCC(=O)[C@@]1(OC(=O)CC)[C@@H](C)C[C@H]2[C@@H]3CCC4=CC(=O)C=C[C@]4(C)[C@@]3(Cl)[C@@H](O)C[C@@]21C,-74*!
Cn1nc(C(F)(F)F)cc1-c1ccc(NC(=O)Nc2cccc(C(F)(F)F)c2)s1,-90*
CN1CCN([C@H]2CN(C(=O)CCC3CCCC3)C[C@@H]2O)CC1,3
COc1ccc(S(=O)(=O)Nc2ccc3c(c2)C(=O)N([C@@H](C)CO)C[C@H](C)[C@@H](CN(C)S(=O)(=O)c2ccc(Cl)cc2)OCCCC[C@H](C)O3)cc1,-130*
CNC(=O)c1cnc2n1CCN(c1cc(C(F)(F)F)ncn1)C2,0
OCCn1ccnc1-c1cnc(NCC2CCCO2)nc1 (configuration not stated),-20
CC(=O)[C@H]1CC[C@H]2[C@@H]3CCC4=CC(=O)CC[C@]4(C)[C@H]3[C@H](O)C[C@]12C,-6
CSc1ccc(C2c3[nH]c4ccccc4c3CCN2C(=O)c2ccc(Cl)cc2)cc1 (configuration not stated),60
CC(C)(C)NC(=S)N/N=C1/CCCc2occc21,-95*
C[C@@H]1CN([C@H](C)CO)C(=O)c2c(c3ccccc3n2C)-c2ccccc2CO[C@H]1CN(C)Cc1cccc(C(F)(F)F)c1,-74*
O=S(=O)(c1ccc(F)cc1)N1C[C@H]2[C@@H](c3ccccc31)[C@@H](CO)N2Cc1ccccc1Cl,-79*
Cn1ncc(Cl)c1-c1cc(C(=O)N[C@H](CN)Cc2cccc(F)c2)sc1Cl,-85*
CCCNC(=O)c1ccc(-c2nc(CN3CCN(c4ccccc4)CC3)c(C)o2)cc1,60
CN(Cc1cccc2cnccc12)S(=O)(=O)NCc1ccccc1,-53
CCOc1ccc(C(=O)NCCc2sc(-c3ccc(C)cc3)nc2C)cc1,2
Cc1nc(C)c(CC(=O)N2CCn3cncc3C2)c(=O)[nH]1,16
COc1cc(N2CCC(c3cc(-c4ccco4)n[nH]3)CC2)ncn1,6
O=C(NC(=O)c1ccccc1F)OCc1ccc(Cl)cc1Cl,-37
O=C(N[C@@H]1CN(c2ncc(F)cn2)[C@H]2COC[C@@H]12)c1cscn1,-7
SMILES,Tg IFNy HTS
CN(C)C(=O)[C@]12CCCN(C(=O)c3ccccn3)C[C@@H]1CN(c1ccccn1)C2,4
COc1cccc(S(=O)(=O)N2CCCCN3[C@@H](CO)[C@@H](c4ccc(C#CCC(C)C)cc4)[C@@H]3C2)c1,-64
C[C@@H]1CN([C@H](C)CO)C(=O)c2ccccc2-c2ccccc2CO[C@@H]1CN(C)C(=O)c1cc(Cl)cc(Cl)c1,-62
c1ccc(C2CN(c3nc(-c4cccnc4)nc4c3CNC4)CCN2)cc1 (configuration not stated),-5
Cn1c(C(=O)OC(C(=O)NCCc2ccccc2)c2ccccn2)cc2sccc21 (configuration not stated),-61
CN(CCC1CCCCO1)C1CCN(c2ccc(NC(=O)C3CCCC3)cc2)CC1 (configuration not stated),-7
CN1CCN(C(=O)C[C@H]2CC[C@H]3[C@@H](COC[C@@H](O)CN3C(=O)c3ccccc3F)O2)CC1,11
COc1ccc2c3c(n(C)c2c1)[C@@H](CO)N(C(=O)C1CCOCC1)CC31CCN(C(=O)c2ccncc2)CC1,-22
C=CCOCC1CCC2C1OCCN2Cc1ccc(C)s1 (configuration not stated),1
CCOc1ccc(-c2nc(CN3CCN(C(=O)Nc4ccc(C)c(F)c4)CC3)c(C)o2)cc1,-34
O=C(Nc1nc(C23CC4CC(CC(C4)C2)C3)cs1)c1ccccc1,-107*
CCOC1CC2(CCN(Cc3cccn3C)CC2)C1,14
COc1ccc(-c2ccc(C(=O)N(Cc3nccn3C)C3CC3)o2)cc1,12
Cc1oc(C2CCN(C(=O)Nc3cccc(Cl)c3C)CC2)nc1C(=O)N(C)C,15
O=C(CCC(=O)N1CC(=O)Nc2ccccc21)Nc1cccc(-n2cccn2)c1,1
CNCC[C@@H](Oc1ccccc1C)c1ccccc1,16
COc1ccc(NC(=O)c2ccc(-c3ccc(-c4noc(C)n4)cc3C)cc2)cc1N1CCN(C)CC1,-72*!
Cc1c(NC(=O)C(C)N2CCC(C)CC2)cccc1C(=O)NC(C)(C)C (configuration not stated),-1
C=CCn1c(N)c(-c2nc3ccccc3[nH]2)sc1=S,24
CCCOc1ccc(Cl)c2c(=O)c3ccccc3sc12,47
c1ccc(SCc2ccc(-c3nc4ccccc4s3)cc2)nc1,35
CCOc1ccc(CNCc2cccs2)cc1OCC,3
CCc1ccccc1NC(=O)C(=O)NCCc1csc(-c2ccc(F)cc2)n1,-22
CC(C)n1ccc(CN2CCN(C)C3(CCN(C(=O)c4ccco4)CC3)C2)c1,10
O=C1CCCN1C1CCN(c2ccc(Cn3ccnc3)cn2)CC1,-3
SMILES,Tg IFNy HTS
CCCN1C(=O)CCc2cc(NC(=O)c3cc(F)cc(F)c3)ccc21,-52
CS(=O)(=O)NCC1CCN(CCCc2ccccc2)C1 (configuration not stated),5
Cc1oc(-c2ccc(NC(=O)c3cc(F)cc(F)c3)cc2)nc1Cn1cccn1,20
COc1cnc(C2(O)CCN(C(=O)c3cscn3)CC2)c(OC)n1,-4
CC(C)N1CCC(N2CCN(Cc3ccc(-n4cccn4)cc3)CC2CCO)CC1 (configuration not stated),3
COc1cccc(OCC(=O)NCCc2sc(-c3ccc(F)cc3)nc2C)c1,-40
Oc1c(I)cc(I)c2cccnc12,-76*!
Cc1cc(C)c(S(=O)(=O)Nc2cccc(C(F)(F)F)c2)c(C)c1,7
COc1ccc(-c2nc3n(c(=O)c2C#N)CCCS3)cc1,44
COCC(=O)O[C@]1(CCN(C)CCCc2nc3ccccc3[nH]2)CCc2cc(F)ccc2[C@@H]1C(C)C,-72*
Cc1cccc(NC(=O)c2cc(-c3cnc(N4CCOCC4)nc3)cn2CC2CC2)c1,-80*
CCOC(=O)N1CCC(NCC(=O)NCc2ccccc2F)CC1,5
CO[C@@H]1CN(C)C(=O)c2cc(NS(=O)(=O)CC(F)(F)F)ccc2OC[C@@H](C)NC[C@@H]1C,384
Cc1ccccc1SCC(=O)N1CCC2(CCNCC2)CC1,-2
CCCN1CC[C@H]2OC[C@H](C(=O)NCCc3cccs3)C[C@H]2C1,2
CCCSc1ccc2nc(NC(=O)OC)[nH]c2c1,-78*!
COc1ccc(S(=O)(=O)N(C)C[C@H]2OCCCC[C@@H](C)Oc3ccc(NC(=O)Cc4ccccc4)cc3C(=O)N([C@@H](C)CO)C[C@@H]2C)cc1,-69

# Screening data deposited in PubChem by Broad Institute.
